PLK1 PBD inh: qHTS for Inhibitors of PLK1-PDB (polo-like kinase 1 - polo-box domain): Primary Screen. Serine/threonine-protein kinase PLK1 (Homo sapiens), P53350. Plk1 PBD binding of FITC phosphopeptide, fluorescence polarization. Potency, µM, for the others: max response, negative = inhibition, actives largely listed as inhibitors. 360,000 compounds, 2.8% hits; also: series mostly up to about 57 µM; nearly all actives have a fitted effect of over 65% in size
Tau FP inhib: qHTS for Inhibitors of Tau Fibril Formation, Fluorescence Polarization. Microtubule-associated protein tau (Homo sapiens), P10636. K18 P301L tau heparin fibrillization, Alexa594 FP, 6 h. Potency, µM (titrated, usually from 57.7 µM), inactives show at the highest dose activity, negative = inhibition, usual class: inhibitors. 280,000 compounds, 0.39% hits. AID 1468, 2008; also: nearly all actives have a fitted effect of over 55% in size
Target sequence (P10636 561-689 P618L limits assumed): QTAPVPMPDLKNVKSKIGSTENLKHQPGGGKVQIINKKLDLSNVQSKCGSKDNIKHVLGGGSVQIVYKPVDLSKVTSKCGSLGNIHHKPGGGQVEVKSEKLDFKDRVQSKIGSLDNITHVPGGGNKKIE
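Human K18 P301L fragment (15 uM unlabeled plus 0.24 uM Alexa 594-labeled) in 100 mM sodium acetate pH 7 with compound, aggregation induced by 20 uM heparin for 6 hr at 37 C. ThT (30 uM) added for 1 hr, then Alexa 594 FP read.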
VDR inh: Inhibitors of the vitamin D receptor (VDR): qHTS. 400,000 compounds, 0.93% hits. Vitamin D3 receptor (Homo sapiens), P11473. Potency, µM, for inactives: max response, negative = inhibition, hits mostly inhibitors. VDR-SRC2-3 peptide fluorescence polarization, 2 h
Target sequence (P11473 whole entry, looked up): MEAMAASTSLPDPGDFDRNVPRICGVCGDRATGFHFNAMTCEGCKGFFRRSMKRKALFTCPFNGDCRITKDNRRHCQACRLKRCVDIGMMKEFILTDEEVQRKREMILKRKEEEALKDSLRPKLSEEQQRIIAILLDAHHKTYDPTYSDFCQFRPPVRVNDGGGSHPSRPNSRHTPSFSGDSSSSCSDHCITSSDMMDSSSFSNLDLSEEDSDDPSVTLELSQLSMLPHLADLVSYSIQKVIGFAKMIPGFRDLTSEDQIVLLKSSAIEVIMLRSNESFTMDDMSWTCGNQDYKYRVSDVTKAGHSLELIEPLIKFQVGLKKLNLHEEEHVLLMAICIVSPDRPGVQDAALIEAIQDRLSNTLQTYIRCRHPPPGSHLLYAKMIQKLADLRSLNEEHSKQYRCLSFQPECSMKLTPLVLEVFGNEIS
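Compounds are added to VDR with labelled SRC2-3 coactivator peptide and held 2 h at room temperature. Inhibition of the VDR–peptide interaction is then read as a change in fluorescence polarization.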
Tau fluor counter: Counterscreen qHTS for Inhibitors of Tau Fibril Formation, Fluorescence Polarization; tau K18 P301L Alexa594 fluorescence, heparin fibrillization; Potency, µM (top dose mostly 57.7 µM), without a hit: top-dose activity change, negative = decrease; 280,000 compounds, 0.93% hits; AID 1463, 2008; also: nearly all actives have a fitted effect of over 55% in size
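Human K18 P301L tau (15 uM unlabeled plus 0.24 uM Alexa 594-labeled, final) in 100 mM sodium acetate pH 7 was mixed with compound and 20 uM heparin and incubated 6 hr at 37 C.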
Sfp PPTase inh: qHTS Assay for Inhibitors of Bacillus subtilis Sfp phosphopantetheinyl transferase (PPTase); 4'-phosphopantetheinyl transferase ffp (Bacillus subtilis), Q9F4F7; Biochemical Sfp PPTase activity, qHTS; Potency, µM, inactives show largest response in the series, negative = inhibition, usual class: inhibitors; 310,000 compounds, 3.5% hits;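 also: the enzyme is Sfp with the accession as filed and its product quenches rhodamine fluorescence; 0% = enzyme reaction without inhibitor and -100% = no enzyme wells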
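Buffer: 50 mM Hepes-Na pH 7.6, 10 mM MgCl2, 0.01% Nonidet P-40, 0.01% BSA. Enzyme 15 nM, pre-exposed to compound 15 min; substrates then added and fluorescence change tracked over 30 min.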
Tau fibril ThT: qHTS for Inhibitors of Tau Fibril Formation, Thioflavin T Binding | Microtubule-associated protein tau (Homo sapiens), P10636 | recombinant tau K18 P301L (four-repeat tau fragment), heparin-induced fibrillization, ThT fluorescence | Potency, µM (series often up to 57.4 µM), for the others: at the highest dose activity, negative = inhibition, usual class: inhibitors | 270,000 compounds, 2.1% hits | AID 1460, 2008; also: nearly all actives have a fitted effect of over 55% in size
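Heparin-induced fibrillization of the P301L-mutant K18 repeat-domain fragment of human tau was followed by ThT binding in quantitative high-throughput format.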
Active calls of the source: *; ? = inconclusive; nt = no result shown; ! = a repeat was not active; [ ] = another dose, or the depositor's remark. Rows were chosen to be rich in hits. Some 6% of all compounds tested hit in one or more screens of this group. Calls follow the shape of the dose curve; as a rule, active = well fitted curve in the direction sought with a large enough effect; inconclusive = small, poorly fitted or top-dose-only effect, or another doubt; inactive = no such curve, though single readings can be large; an effect the other way counts as inactive or inconclusive. Unless noted, % is scaled to controls: 0 for no effect and ±100 for the full control effect; potency is read from the fitted curve at half-maximal effect.

SMILES | PLK1 PBD inh | Tau FP inhib | VDR inh | Tau fluor counter | Sfp PPTase inh | Tau fibril ThT
CC(=O)ON=C1C=CC(=C(C#N)c2ccccc2)C=C1 | 2.4µM* | nt | nt | nt | nt | nt
Cc1cccc(N2CCN(C(=O)C3CCN(S(=O)(=O)c4cccs4)CC3)CC2)c1C | nt | -4% | -6% | -2% | nt | -4%
O=C(O)CCCC(=O)Nc1ccn(-c2ccccc2)n1 | 11µM* | -6% | -13% | 0% | 5% | 1%
O=C1C(c2ccccc2)CN1Cc1ccccc1 (centres undefined) | -2% | nt | nt | nt | nt | nt
CC(=O)c1cccc(OC(=O)c2ccccc2)c1 | -1% | nt | -7% | nt | nt | nt
O=C(Cn1c(=O)oc2ccccc21)NCC1COc2ccccc2O1 (centres undefined) | -7% | nt | 4% | nt | 4% | nt
O=C(NNC(=S)Nc1ccccc1)NNC(=S)Nc1ccccc1 | -12% | 2% | -7% | 6% | 7% | 5%
CC1CCN(S(=O)(=O)c2ccc3c(c2)CCN3C(=O)C2CCC2)CC1 | 24µM* | nt | -16% | nt | 10% | nt
CCCn1c(SCc2nc(-c3ccc(OC)c(OC)c3)no2)nnc1-c1ccccc1 | nt | -7% | 13% | -13% | nt | -16%
CC(C)(C)c1cc(NCc2ccccn2)n2ncc(-c3ccc(Cl)cc3)c2n1 | -2% | ? | ? | ? | 12% | ?
COc1ccc2[nH]c3c(N4CC(C)OC(C)C4)ncnc3c2c1 (centres undefined) | -3% | 9% | -5% | -14% | 5% | -25%
O=S1(=O)C2CC3C=CC2(O3)C(O)C(Cc2ccccc2)N1Cc1cccc(C(F)(F)F)c1 (centres undefined) | nt | nt | -15% | nt | 4% | nt
O=C1S/C(=C\c2ccc(O)c([N+](=O)[O-])c2)C(=O)N1c1ccccc1Cl | ? | -5% | ? | ? | ? | 6.3µM*
COc1ccc(CCNC(=O)c2cnc3sc(N4CCOCC4)nn3c2=O)cc1OC | nt | -1% | 13% | 8% | nt | 7%
CCCCS(=O)(=O)N1CCc2nc(-c3ccc(OC)cc3C)c3c(c2C1)CO[C@@H](c1ccccc1)C3 | nt | -2%[11.6 µM] | nt | 7%[11.6 µM] | 4% | 0%[11.5 µM]
COc1ccc2cc3c(N)nn(C(=O)Cc4c[nH]c5ccccc45)c3nc2c1 | -12% | 3% | -29% | 20µM*[quencher] | -14% | nt
N#Cc1ccc(N2C(=O)[C@@H]3C(C(=O)c4ccc5ccccc5n4)=NN[C@@H]3C2=O)cc1 | -7% | -4% | -30% | 1% | -16% | 8%
COc1ccc(OC)c(-n2c(-c3cccc(O)c3)n[nH]c2=S)c1 | 27µM* | -4% | -24% | 2% | 25µM* | 2%
COC(=O)c1ccc(-n2c(/C=C/c3cc(OC)c(OC)c(OC)c3)nc3cc(Cl)ccc3c2=O)cc1 | nt | 2% | 11% | 4% | nt | 4%
COc1ccc2nc(-n3c(O)c(C4=c5ccccc5=NC4=O)[nH]c3=S)sc2c1 | ? | ? | -22% | 8.9µM*[quencher] | 50µM* | 2.2µM*
Cc1ccccc1NC(=S)NC(=O)/C=C/c1ccco1 | 21µM* | nt | ? | nt | ? | nt
Cc1cccc(N(C)C(=O)Cn2cnc3nc4c(cc3c2=O)CCCC4)c1 | nt | 7% | 2% | 6% | nt | 1%
NC(=O)[C@@H]1CCCN1 | nt | 0% | 3% | 0% | -9% | 1%
COc1ccc(NC(=O)Cn2nnc(C(=O)NCc3ccc4c(c3)OCO4)c2N)c(OC)c1 | 21µM* | nt | -29% | nt | -14% | nt
Cc1ccc(-n2nnnc2-c2cccc(C)c2)cc1 | -2% | -6% | -10% | -5% | -2% | -3%
SMILES | PLK1 PBD inh | Tau FP inhib | VDR inh | Tau fluor counter | Sfp PPTase inh | Tau fibril ThT
COc1cc(OC)cc(C2=Cc3ccccc3C(CC(C)=O)N2c2ccc(C#CCCO)cc2)c1 (centres undefined) | 0% | nt | nt | nt | nt | nt
O=C(Cc1ccsc1)Nc1ccccc1F | 27µM* | nt | ? | nt | 15% | nt
COc1ccccc1CNC(=O)C(C)Sc1ccc(C)cc1 (centres undefined) | 21µM* | 7% | -24% | 2% | 29% | -3%
COc1ccc(/C=C2\CCc3ccccc3C2=O)cc1Cn1nc(C)cc1C | 1% | 6% | -23% | -10% | 20µM* | ?
O=C1c2ccccc2C(=O)C1c1ccc(Br)cc1 | -13% | nt | 14% | nt | 10% | nt
Cc1noc(/C=C/c2ccco2)c1S(=O)(=O)N1CCC(C(=O)N2CCc3ccccc3C2)CC1 | -7% | -2% | 20% | -12% | 56µM* | ?
CC(=O)Nc1ccc(-c2csc(NC(=O)CCCc3cccs3)n2)cc1 | -2% | -12% | -1% | ? | -31% | ?
O=C(NCC1CCCO1)C1CCCN1C(=O)NC1CCCCC1 (centres undefined) | -8% | -1% | 12% | -7% | 17% | -8%
Cc1cnc(SCCc2ccncc2)nc1C | nt | -7% | nt | -7% | 11µM* | ?
CC(=O)Oc1ccc(N2C(=O)C3C(C2=O)C2C=CC3C23CC3)cc1[N+](=O)[O-] (centres undefined) | -11% | 1% | 5% | 6% | -17% | ?
CCCN(CCC)CCNC(=O)C1CCN(c2nc3ccc(CC)cc3s2)CC1 | nt | 0% | -2% | -23% | nt | ?
CN1CCN(C(=O)c2cc(COc3c(F)cccc3F)on2)CC1c1ccccc1 (centres undefined) | -17% | 22% | -1% | 18% | 10µM* | -14%
COCC1=C2c3ccccc3[C@H](C[N+](=O)[O-])C(C(=O)OC)(C(=O)OC)CC2C2C(=O)N(c3ccccc3)C(=O)C2C1 (some centres undefined) | nt | 3% | 6% | -6% | -9% | -1%
COc1ccc(S(=O)(=O)N2CCCC(C(=O)NCc3ccccc3)C2)cc1 (centres undefined) | -24% | nt | 21% | nt | 13% | nt
CCc1nnc(NS(=O)(=O)c2ccc(NC(=O)/C=C/c3ccccc3Cl)cc2)s1 | ? | -6% | -4% | -25% | 21% | -2%
Clc1cccc(-c2csc(Nc3cccnc3)n2)c1 | -1% | 14% | 7% | ? | 56µM* | -19%
N#C/C(=C\c1ccc(-c2ccc([N+](=O)[O-])cc2)o1)C(=O)Nc1nc(-c2cccs2)cs1 | -14% | 7% | -11% | ? | -20% | 2.2µM*
Fc1cccc(CN2CCN(c3ncccn3)CC2)c1 | 2% | -3% | 10% | -12% | 45µM* | -1%
CCC(=O)N1CCc2cc(S(=O)(=O)NCCC(=O)Nc3cc(C)cc(C)c3)ccc21 | 27µM* | 1% | -8% | -17% | 13% | -4%
